Measurements reported in PubChem BioAssay (Tox21).
Values joined by “and” are separate entries in the source; they are usually repeats but may differ in a detail not shown here. Equal entries are not always repeated. Inconclusive results are not listed. A call without a number means that no potency is given here. Some compounds were tested as several samples or in several runs, with calls that do not always agree. Active and inactive are the calls of the source. Unless noted, calls follow the shape of the dose curve; as a rule, active = well fitted curve in the direction sought with a large enough effect in the repeat runs; inconclusive = weak or mixed curves; inactive = no such curve, though single readings can be large; an effect the other way counts as inactive or inconclusive.

How the values were obtained:
[1] = test system: estrogen-related receptor alpha (ERRalpha) with PGC-1alpha coactivator, human; experiment: qHTS assay to identify small molecule antagonists of the estrogen related receptor signaling pathway with the pleiotropic PPARgamma coactivator (PGC) (AID 1224821; calls by dose curve;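 also: series mostly up to about 46 µM; lower luminescence signal means antagonism of PGC/ERR signalling; nearly all actives have a fitted effect of over 50% in size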)
Summary of the method: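 Luminescent read-out (One-Glo, 30 min at room temperature) following 18 h treatment of PGC/ERR cells at 37 C with compounds delivered in DMSO. Cells had settled 6 h at 37 C/5% CO2 before dosing.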

[2] = target: Retinoic acid receptor RXR-alpha (Homo sapiens) (UniProt P19793); experiment: qHTS assay to identify small molecule agonists of the RXR signaling pathway (AID 1159527; calls by dose curve; also: nearly all actives have a fitted effect of over 35% in size; also: potency is read from the fitted curve at half-maximal effect)
Retinoic acid receptor RXR-alpha (Homo sapiens), sequence (P19793 whole entry, looked up): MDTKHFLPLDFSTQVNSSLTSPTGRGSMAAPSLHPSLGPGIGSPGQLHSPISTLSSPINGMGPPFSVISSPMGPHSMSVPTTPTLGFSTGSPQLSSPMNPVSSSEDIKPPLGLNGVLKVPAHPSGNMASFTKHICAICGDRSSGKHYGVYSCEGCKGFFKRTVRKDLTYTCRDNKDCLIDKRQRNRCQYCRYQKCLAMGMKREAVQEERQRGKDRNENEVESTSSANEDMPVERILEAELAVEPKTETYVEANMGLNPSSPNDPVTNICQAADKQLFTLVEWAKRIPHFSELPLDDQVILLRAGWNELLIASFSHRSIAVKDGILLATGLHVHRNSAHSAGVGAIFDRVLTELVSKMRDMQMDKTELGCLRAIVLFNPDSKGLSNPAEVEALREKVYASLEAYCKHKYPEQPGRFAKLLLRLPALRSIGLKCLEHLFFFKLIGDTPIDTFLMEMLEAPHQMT
Summary of the method: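 qHTS of the Tox21 10K library in GeneBLAzer RXR-alpha HEK 293T cells carrying a beta-lactamase reporter […]; 16 hr treatment, 9-cis retinoic acid as agonist control, FRET read-out.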

[3] = qHTS assay to identify small molecule agonists of the RXR signaling pathway - cell viability counter screen (AID 1159529); also: series mostly up to about 77 µM; nearly all actives have a fitted effect of over 50% in size
Summary of the method: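 Cell viability is measured by CellTiter-Glo luminescence, 30 min at room temperature, in wells already read for beta-lactamase. Engineered HEK 293T cells (RXR-alpha-UAS-bla) are dosed 16 hr at 37 C. Tetraoctyl ammonium bromide serves as positive control.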

[4] = qHTS assay to identify small molecule antagonists of the retinoid acid receptor (RAR) signaling pathway - cell viability counter screen (AID 1159551); also: nearly all actives have a fitted effect of over 35% in size
Summary of the method: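 Retinol-stimulated (1 uM final) C3RL4 cells, compound 6 h, 37 C; readout CellTiter-Glo luminescence (ATP) after 30 min RT incubation.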

[5] = qHTS assay to identify small molecule antagonists of the retinoic acid receptor (RAR) signaling pathway (AID 1159552; also: nearly all actives have a fitted effect of over 50% in size)
Summary of the method: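 Quantitative HTS in C3RL4 RARE-luciferase reporter cells. Compounds were added with 1 uM (final) retinol; luminescence was read after 6 hr.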

[6] = qHTS assay to identify small molecule agonists of the retinoic acid receptor (RAR) signaling pathway (AID 1159553); also: potency is read from the fitted curve at half-maximal effect
Summary of the method: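 Reporter readout comes from luciferase under RARE control in C3RL4 cells; compound exposure lasts 6 hr at 37 C in 5% CO2, and luminescence is recorded following a 30 min room-temperature incubation with reagent.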

[7] = qHTS assay to identify small molecule antagonists of the estrogen related receptor (ERR) signaling pathway from Tox21 library - cell viability counter screen (AID 1224834); also: nearly all actives have a fitted effect of over 30% in size
Summary of the method: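 After 17.5 h of compound exposure at 37 C, ERR cells are incubated with CellTiter-Fluor for 30 min and fluorescence intensity serves as the viability measure.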

[8] = target: Luciferin 4-monooxygenase (Photinus pyralis) (UniProt P08659); experiment: qHTS assay to identify small molecule inhibitors of firefly luciferase (AID 1224835); also: nearly all actives have a fitted effect of over 25% in size; also: potency is read from the fitted curve at half-maximal effect
Luciferin 4-monooxygenase (Photinus pyralis), sequence (P08659 whole entry, looked up): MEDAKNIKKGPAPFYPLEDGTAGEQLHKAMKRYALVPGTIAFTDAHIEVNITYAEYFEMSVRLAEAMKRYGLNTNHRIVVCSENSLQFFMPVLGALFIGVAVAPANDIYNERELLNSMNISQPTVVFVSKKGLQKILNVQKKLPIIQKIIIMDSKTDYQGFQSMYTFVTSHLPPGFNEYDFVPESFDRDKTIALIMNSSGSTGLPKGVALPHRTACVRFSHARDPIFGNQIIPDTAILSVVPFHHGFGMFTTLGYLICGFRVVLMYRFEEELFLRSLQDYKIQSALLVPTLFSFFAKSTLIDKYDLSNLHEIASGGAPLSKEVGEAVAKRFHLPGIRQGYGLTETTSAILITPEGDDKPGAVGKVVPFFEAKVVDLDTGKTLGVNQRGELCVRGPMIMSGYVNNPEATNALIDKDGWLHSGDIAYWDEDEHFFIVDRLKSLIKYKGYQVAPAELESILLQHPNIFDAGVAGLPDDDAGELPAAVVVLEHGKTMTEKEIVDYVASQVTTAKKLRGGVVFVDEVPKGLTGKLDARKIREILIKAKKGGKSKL
Summary of the method: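 Inhibition of purified Photinus luciferase is measured by luminescence. Substrate levels (D-luciferin, ATP) sit at their KM values. Each compound is tested in a concentration series.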

[9] = qHTS assay to identify small molecule agonists of the constitutive androstane receptor (CAR) signaling pathway - cell viability counter screen (AID 1224836); also: series mostly up to about 92 µM; nearly all actives have a fitted effect of over 45% in size
Summary of the method: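 Counter screen multiplexed with the CAR reporter readout: HepG2 cells co-transfected with hCAR and the CYP2B6-2.2kb construct receive a 15-concentration compound series and 0.75 uM PK11195 (final), then CellTiter-Fluor fluorescence is read after 23 h.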

[10] = qHTS assay to identify small molecule antagonists of the constitutive androstane receptor (CAR) signaling pathway - cell viability counter screen (AID 1224837); also: series mostly up to about 92 µM; nearly all actives have a fitted effect of over 45% in size
Summary of the method: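 Counter screen run in HepG2-CYP2B6-hCAR cells: 4 hr settle, compound titration (15 concentrations) with 50 nM CITCO, 23 hr at 37 C/5% CO2, CellTiter-Fluor fluorescence.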

[11] = target: Nuclear receptor subfamily 1 group I member 3 (Homo sapiens) (UniProt Q14994); experiment: qHTS assay to identify small molecule antagonists of the constitutive androstane receptor (CAR) signaling pathway (AID 1224838);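 also: HepG2 cells stably expressing hCAR with CYP2B6 luciferase reporter stimulated by CITCO; nearly all actives have a fitted effect of over 40% in size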
Nuclear receptor subfamily 1 group I member 3 (Homo sapiens), sequence (Q14994 whole entry, looked up): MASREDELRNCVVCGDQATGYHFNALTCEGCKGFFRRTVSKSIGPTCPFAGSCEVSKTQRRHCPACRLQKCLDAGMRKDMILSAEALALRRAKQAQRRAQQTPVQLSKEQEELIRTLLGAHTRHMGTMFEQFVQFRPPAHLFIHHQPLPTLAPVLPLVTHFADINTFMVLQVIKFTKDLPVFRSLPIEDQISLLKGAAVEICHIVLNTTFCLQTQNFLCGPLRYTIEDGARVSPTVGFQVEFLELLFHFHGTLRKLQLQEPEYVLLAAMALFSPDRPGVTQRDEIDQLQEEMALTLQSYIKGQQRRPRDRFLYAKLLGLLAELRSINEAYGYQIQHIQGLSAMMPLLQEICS
Summary of the method: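 Cell line: HepG2 double-stable for hCAR and CYP2B6-2.2kb reporter. Agonist: CITCO, 50 nM final. Compounds: 15 concentrations, 24 h, 37 C. Detection: ONE-Glo luminescence.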

[12] = target: Nuclear receptor subfamily 1 group I member 3 (Homo sapiens) (UniProt Q14994); experiment: qHTS assay to identify small molecule agonists of the constitutive androstane receptor (CAR) signaling pathway (AID 1224839); also: nearly all actives have a fitted effect of over 15% in size; also: potency is read from the fitted curve at half-maximal effect
Summary of the method: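 A 15-concentration quantitative screen uses HepG2 cells co-transfected stably with human CAR and CYP2B6-2.2kb reporter. Treatment lasts 24 h with 0.75 uM PK11195 final present; ONE-Glo luminescence is the signal.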

[13] = qHTS assay to identify small molecule antagonists of the estrogen related receptor signaling pathway with the pleiotropic PPARgamma coactivator (PGC) from Tox21 10K library - cell viability counter screen (AID 1224840; active = well fitted cell-killing curve with a large enough effect in the repeat runs, not every such curve was filed as active; also: nearly all actives have a fitted effect of over 40% in size)
Summary of the method: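 Following seeding of 2,000 PGC/ERR cells/well and 6 hours' incubation, test compounds were delivered in DMSO. The plates then sat 17.5 hours at 37 C before a fluorogenic live-cell protease reagent (CellTiter-Fluor) was read after 30 min.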

[14] = target: Thyrotropin receptor (Homo sapiens) (UniProt P16473); experiment: qHTS assay to identify small molecule agonists of the thyroid stimulating hormone receptor (TSHR) signaling pathway (AID 1224843; calls by dose curve; also: nearly all actives have a fitted effect of over 45% in size)
Thyrotropin receptor (Homo sapiens), sequence (P16473 whole entry, looked up): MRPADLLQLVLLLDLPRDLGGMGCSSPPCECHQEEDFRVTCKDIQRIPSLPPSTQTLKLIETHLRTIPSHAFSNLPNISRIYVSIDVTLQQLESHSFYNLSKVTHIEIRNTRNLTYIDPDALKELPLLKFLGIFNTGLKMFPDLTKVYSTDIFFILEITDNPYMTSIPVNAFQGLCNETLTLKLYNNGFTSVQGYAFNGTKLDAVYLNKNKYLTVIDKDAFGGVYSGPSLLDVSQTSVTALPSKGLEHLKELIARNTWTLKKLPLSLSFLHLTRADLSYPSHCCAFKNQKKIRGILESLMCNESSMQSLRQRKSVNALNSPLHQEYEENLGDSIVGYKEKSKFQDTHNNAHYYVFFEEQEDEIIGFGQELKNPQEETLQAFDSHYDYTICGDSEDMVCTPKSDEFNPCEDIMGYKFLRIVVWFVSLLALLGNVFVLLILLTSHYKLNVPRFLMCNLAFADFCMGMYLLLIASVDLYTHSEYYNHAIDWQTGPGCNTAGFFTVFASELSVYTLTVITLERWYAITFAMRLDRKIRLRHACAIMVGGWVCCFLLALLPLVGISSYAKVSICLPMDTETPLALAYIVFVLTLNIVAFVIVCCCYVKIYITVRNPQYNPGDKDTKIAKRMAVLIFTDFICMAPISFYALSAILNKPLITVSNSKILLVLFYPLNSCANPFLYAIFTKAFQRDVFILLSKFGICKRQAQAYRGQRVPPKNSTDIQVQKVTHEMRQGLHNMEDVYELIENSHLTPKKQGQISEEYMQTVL
Summary of the method: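 Screening of the Tox21 10K collection used HEK293 cells engineered with TSHR at 800 cells per well. After a 30-min room-temperature compound exposure, HTRF cAMP reagents were added and fluorescence recorded 1 h later.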

[15] = qHTS assay to identify small molecule agonists of the hypoxia (HIF-1) signaling pathway - cell viability counter screen (AID 1224844; calls by dose curve; also: nearly all actives have a fitted effect of over 50% in size)
Summary of the method: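 Cells (HRE-bla ME-180, 2,000 per well) sat 5 hrs at 37C, got compound for 17 hrs, were read for CCF4-AM FRET, and were finally lysed with CellTiter-Glo for a 30 min room-temperature luminescence read.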

[16] = qHTS assay to identify small molecule antagonists of the estrogen related receptor signaling pathway with the pleiotropic PPARgamma coactivator (PGC) from Tox21 10K library (AID 1224841; call rule not given here)
Summary of the method: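 qHTS antagonist format: PGC/ERR cells, 2k/well, compound in DMSO by pin transfer after 6 h attachment, 18 h treatment at 37 C, One-Glo luminescence read at 30 min.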

Compound | outcome [1] | Potency [2] | Potency [3] | outcome [4] | Potency [5] | Potency [6] | Potency [7] | Potency [8] | Potency [9] | Potency [10] | Potency [11] | Potency [12] | Potency [13] | Potency [14] | Potency [15] | Potency [16]
CC(C)Cc1ccc(C(C)C(=O)O)cc1 (stereo not drawn) | inactive | – | – | – | – | – | – | – | – | – | – | – | – | – | – | –
CCN(CC)CCOC(=O)c1ccc(N)cc1 | inactive | – | – | – | – | – | – | – | – | – | – | – | – | – | – | –
CCN1CCCC1=O | – | inactive | inactive | inactive | inactive | inactive | inactive | inactive | inactive | inactive | inactive | inactive | inactive | inactive | inactive | –
COCCOCCOC | – | inactive | inactive | inactive | inactive | inactive | inactive | inactive | inactive | inactive | inactive | inactive | inactive | inactive | inactive | –
COc1cc(O)c(C(=O)c2ccccc2)cc1S(=O)(=O)O | – | inactive | inactive | inactive | inactive | inactive | inactive | inactive | inactive | inactive | inactive | inactive | inactive | inactive | inactive | –
Cc1c(N(C)CS(=O)(=O)O)c(=O)n(-c2ccccc2)n1C | – | inactive | inactive | inactive | inactive | inactive | inactive | inactive | inactive | inactive | inactive | inactive | inactive | inactive | inactive | –
Nc1cccc(N)c1 | – | inactive | inactive | inactive | inactive | inactive | inactive | inactive | inactive | inactive | inactive | inactive | inactive | – | inactive | –
COC(=O)C1CCC(C(=O)OC)CC1 (stereo not drawn) | – | inactive | inactive | inactive | inactive | inactive | inactive | inactive | inactive | inactive | – | – | inactive | inactive | inactive | inactive
CC(=O)CCC(C)C | – | inactive | inactive | inactive | inactive | inactive | inactive | inactive | inactive | inactive | inactive | inactive | inactive | inactive | inactive | –
CCCCOCCOCCSC#N | – | inactive | inactive | inactive | inactive | inactive | inactive | inactive | inactive | inactive | inactive | inactive | inactive | inactive | inactive | –
NC(=O)c1ccc([N+](=O)[O-])cc1Cl | – | inactive | inactive | inactive | inactive | inactive | inactive | inactive | inactive | inactive | inactive | inactive | inactive | inactive | inactive | –
COc1ccccc1NC(=O)CC(C)=O | – | inactive | inactive | inactive | inactive | inactive | inactive | inactive | inactive | inactive | inactive | inactive | inactive | inactive | inactive | –
COc1cc(C=O)ccc1O | – | inactive | inactive | inactive | inactive | inactive | inactive | inactive | inactive | inactive | inactive | inactive | inactive | inactive | inactive | –
OC[C@@H](O)[C@@H](O)[C@H](O)[C@H](O)CO | – | inactive | inactive | inactive | inactive | inactive | inactive | inactive | inactive | inactive | – | – | inactive | inactive | inactive | inactive
CC1=NN(c2ccccc2)C(=O)C1 | – | inactive | inactive | inactive | inactive | inactive | inactive | inactive | inactive | inactive | – | – | inactive | inactive | inactive | –
COCC(C)N (stereo not drawn) | – | inactive | inactive | inactive | inactive | inactive | inactive | inactive | inactive | inactive | inactive | inactive | inactive | inactive | inactive | –
O=C(OCc1ccccc1)c1ccccc1 | – | inactive | inactive | inactive | inactive | 2.43 µM (active) and 29.8 µM (active) | inactive | 14.2 µM (active) and 11.2 µM (active) and 9.77 µM (active) | inactive | inactive | inactive | – | inactive | inactive | inactive | inactive
COC(=O)c1ccc(C=O)cc1 | – | inactive | inactive | inactive | inactive | inactive | inactive | inactive | inactive | inactive | inactive | inactive | inactive | – | inactive | inactive
CCCCOC(=O)CCCCCCCCC(=O)OCCCC | – | inactive | inactive | inactive | inactive | inactive | inactive | inactive | inactive | inactive | inactive | inactive | inactive | inactive | inactive | –
C/C=C/c1ccc(O)c(OC)c1 | – | inactive | inactive | inactive | inactive | inactive | inactive | inactive | inactive | inactive | inactive | inactive | inactive | inactive | inactive | –
C1CNCCN1 | – | 11.3 µM (active) and inactive | inactive | inactive | inactive | inactive | inactive | inactive | inactive | inactive | inactive | inactive | inactive | inactive | inactive | –
C[C@]12C=CC(=O)C=C1CC[C@@H]1[C@@H]2C(=O)C[C@@]2(C)[C@H]1CC[C@]2(O)C(=O)CO | – | inactive | inactive | inactive | inactive | inactive | inactive | inactive | inactive | inactive | inactive | – | inactive | inactive | inactive | –
COc1ccc(C(=O)c2ccccc2)c(O)c1 | – | inactive | inactive | inactive | inactive | 61.1 µM (active) and 23.7 µM (active) | inactive | 31.2 µM (active) and 35.6 µM (active) and 30.9 µM (active) | inactive | inactive | inactive | 47.8 µM (active) and 48.6 µM (active) | inactive | inactive | inactive | –
CC(O)COc1ccccc1 (stereo not drawn) | – | inactive | inactive | inactive | inactive | inactive | inactive | inactive | inactive | inactive | inactive | inactive | inactive | inactive | inactive | –
CCCCOCCOCCOC(C)=O | – | inactive | inactive | inactive | inactive | inactive | inactive | inactive | inactive | inactive | inactive | inactive | inactive | – | inactive | inactive
CCOCCO | – | inactive | inactive | inactive | inactive | inactive | inactive | inactive | inactive | inactive | inactive | inactive | inactive | inactive | inactive | –
c1ccc2[nH]c(-c3cscn3)nc2c1 | – | 1.1 µM (active) and inactive | inactive | inactive | inactive | 8.69 µM (active) and 2.43 µM (active) and 5.31 µM (active) | inactive | 28.4 µM (active) and 35.6 µM (active) and 17.4 µM (active) | inactive | inactive | inactive | 13.8 µM (active) and 6.11 µM (active) and 7.5 µM (active) | inactive | inactive | inactive | –
CN(C)Cc1cc(CN(C)C)c(O)c(CN(C)C)c1 | – | inactive | inactive | inactive | inactive | inactive | inactive | inactive | inactive | inactive | inactive | inactive | inactive | inactive | inactive | –
C=CC(=O)NC(C)(C)CS(=O)(=O)O | – | inactive | inactive | inactive | inactive | inactive | inactive | inactive | inactive | inactive | inactive | inactive | inactive | inactive | inactive | –
CCCCCCCCCCCCCCCCCC(=O)OCC(O)CO (stereo not drawn) | – | inactive | inactive | inactive | inactive | inactive | inactive | inactive | inactive | inactive | inactive | inactive | inactive | inactive | inactive | –
